Measured values: PubChem BioAssay (NCATS)
Values joined by “and” are separate entries in the source; they are usually repeats but may differ in a detail not shown here. Identical values can stand only once. Records with an inconclusive call do not appear. Active and inactive are the calls of the source. The call rests on the fitted dose curve; in most records, active means well fitted curve in the direction sought with a large enough effect; inconclusive means small, poorly fitted or top-dose-only effect, or another doubt; inactive means no such curve, though single readings can be large; an effect the other way counts as inactive or inconclusive.

Legend:
[1] = biological target: Cellular tumor antigen p53 (Homo sapiens) (UniProt P04637); experiment: Primary qHTS for small molecule compounds that upregulate eGFP-tagged delta133p53alpha (in N-terminal) cells. (AID 2060322); conditions: NCI-H358 eGFP-delta133p53alpha fluorescence, 24 h; activation: active compounds read high; further: nearly all actives have a fitted effect of over 75% in size; further: potency means the concentration at half of the fitted maximal effect;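 on activation: series mostly up to about 56 µM; 0% = DMSO vehicle and 100% = reference activator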
Cellular tumor antigen p53 (Homo sapiens), sequence (P04637 whole entry, looked up): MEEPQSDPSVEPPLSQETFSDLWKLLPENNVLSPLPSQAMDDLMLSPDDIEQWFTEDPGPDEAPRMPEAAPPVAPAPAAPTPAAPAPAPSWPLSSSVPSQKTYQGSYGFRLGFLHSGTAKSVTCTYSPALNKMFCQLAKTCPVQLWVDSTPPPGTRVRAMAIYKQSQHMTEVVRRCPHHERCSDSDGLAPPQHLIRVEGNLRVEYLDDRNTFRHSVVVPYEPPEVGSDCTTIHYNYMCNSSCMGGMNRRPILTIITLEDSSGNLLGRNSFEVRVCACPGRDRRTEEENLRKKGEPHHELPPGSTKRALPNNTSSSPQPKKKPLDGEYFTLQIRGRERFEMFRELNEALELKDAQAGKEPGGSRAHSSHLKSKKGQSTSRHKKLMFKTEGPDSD
How it was run: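 NCI-H358 cells pre-induced 24 h with 10 ng/ml doxycycline to express N-terminal eGFP-delta133p53alpha, then dosed 24 h at 37C without doxycycline; fixed, Hoechst-stained, GFP intensity by laser scanning cytometry, normalized to DMSO (0%) and 57.5 uM 5-azacytidine (100%).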

[2] = BET inhibitor-based combinations targeting novel dependencies in MECOM-rearranged (r) AML: SET-2 cell line (AID 2202231); conditions: SET-2 AML cells viability, CellTiter-Glo luminescence, 48 h; viability: active compounds read low, concentration not given here; further: nearly all actives have a fitted effect of over 35% in size; further: potency means the concentration at half of the fitted maximal effect;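 on viability: plate controls were DMSO treated cells for no effect and wells without cells for full effect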
How it was run: (§1)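 Each compound was tested at eleven concentrations on cells seeded at 500/well. After two days' incubation, ATP-based luminescence reported viability; responses relative to DMSO and blank wells yielded AUC and cell-line-centred Z-AUC.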

[3] = BET inhibitor-based combinations targeting novel dependencies in MECOM-rearranged (r) AML: HNT-34 cell line (AID 2202234); further: nearly all actives have a fitted effect of over 35% in size; further: potency means the concentration at half of the fitted maximal effect
How it was run: (§2)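 First, 500 cells per well were seeded; next, drugs were pinned as 11-point doses; then plates sat 48 hr in the incubator; finally CellTiter-Glo was added and luminescence read, with AUC and Z-AUC computed.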

[4] = BET inhibitor-based combinations targeting novel dependencies in MECOM-rearranged (r) AML: UCSD-AML1 cell line (AID 2202235);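 further: series mostly up to about 46 µM; plate controls were DMSO vehicle wells for no effect and blank wells for full effect; nearly all actives have a fitted effect of over 40% in size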
How it was run: as §2

[5] = BET inhibitor-based combinations targeting novel dependencies in MECOM-rearranged (r) AML: AML-191 cell line (AID 2202236; further: nearly all actives have a fitted effect of over 35% in size; further: potency means the concentration at half of the fitted maximal effect)
How it was run: as §1

[6] = BET inhibitor-based combinations targeting novel dependencies in MECOM-rearranged (r) AML: AML-194 cell line (AID 2202237; further: nearly all actives have a fitted effect of over 40% in size; further: potency means the concentration at half of the fitted maximal effect)
How it was run: as §1

[7] = BET inhibitor-based combinations targeting novel dependencies in MECOM-rearranged (r) AML: OCI-AML3 cell line (AID 2202232); conditions: Potency: OCI-AML3 viability; further: potency means the concentration at half of the fitted maximal effect; nearly all actives have a fitted effect of over 35% in size
How it was run: as §1

[8] = BET inhibitor-based combinations targeting novel dependencies in MECOM-rearranged (r) AML: MV-4-11 cell line (AID 2202233); further: potency means the concentration at half of the fitted maximal effect; nearly all actives have a fitted effect of over 45% in size
How it was run: as §2

COc1ccccc1C(=O)Nc1cc2c(cc1N1CCCCC1)n(C)c(=O)n2C
inactive: activation [1] -12.3% | viability [2] 101% | Potency [3] | Potency [4] | Potency [5] | Potency [6]

COc1ccc(-c2ccc3c(N4CCOCC4)nc(N4C[C@@H](C)O[C@@H](C)C4)nc3n2)cc1CO
active: Potency [1] 21.7 µM | Potency [7] 1.18 µM | Potency [8] 1.05 µM | Potency [3] 0.934 µM

CCOc1cc(N)c(Cl)cc1C(=O)NCC1CN(Cc2ccc(F)cc2)CCO1 (configuration not stated)
inactive: activation [1] -2.82% and 4.36% | viability [2] 105% | Potency [3] | Potency [4] | Potency [5] | Potency [6]

CCCCCCOC(=O)NC(=N)c1ccc(NCc2nc3cc(C(=O)N(CCC(=O)OCC)c4ccccn4)ccc3n2C)cc1
inactive: activation [1] -36.8%
active: Potency [7] 8.33 µM | Potency [8] 8.33 µM

CN(C)CCN1C(=O)c2cccc3cc(N)cc(c23)C1=O
active: Potency [1] 34.3 µM | Potency [2] 14.8 µM | Potency [3] 10.5 µM | Potency [5] 13.2 µM | Potency [6] 16.6 µM

O=c1ncn2nc(Sc3ccc(F)cc3F)ccc2c1-c1c(Cl)cccc1Cl
inactive: activation [1] 2.34% | Potency [6]
active: Potency [2] 20.9 µM | Potency [8] 20.9 µM | Potency [5] 29.5 µM

CCCCC(=O)O[C@]1(C(=O)CO)[C@@H](C)C[C@H]2[C@@H]3CCC4=CC(=O)C=C[C@]4(C)[C@@]3(F)[C@@H](O)C[C@@]21C
active: Potency [3] 14.8 µM
inactive: activation [1] 8.12% | viability [2] 109% | Potency [4]

CC(=O)O[C@]1(C(C)=O)CC[C@H]2[C@@H]3C=C(C)C4=CC(=O)CC[C@]4(C)[C@H]3CC[C@@]21C
inactive: activation [1] -26.8% | viability [2] 110% | Potency [4]
active: Potency [3] 18.6 µM
